# Source: PubChem
# FUS suppressor – rescues growth of FUS-expressing yeast. S. cerevisiae FUS-expressing, growth rescue, OD600, 24 h. actives 0.24% (n = 390,000). Potency, µM (doses to about 76.6 µM), most hits filed as activators. AID 1347120;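 also: plate controls were DMSO vehicle for no effect and reference control for full effect; nearly all actives have a fitted effect of over 55% in size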
#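 Steps: raffinose overnight preculture; dilution to OD 0.005 in 2% galactose minimal medium; compound addition (concentration series); 24hr at 30C, 99% humidity; absorbance read at 600 nm.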
# Abeta rescue – compounds reversing amyloid beta toxicity in yeast. yeast expressing A-beta42, growth rescue, OD600, 48 h; response scale: 0% DMSO, 100% iron-clioquinol control. Potency, µM (doses to about 46.1 µM), hits mostly activators. actives 0.063% (n = 410,000); also: nearly all actives have a fitted effect of over 55% in size
#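 Growth rescue measured by 600 nm absorbance after 48 h yeast culture at 30 C with compound. Values normalized between DMSO and an equimolar ferric chloride plus clioquinol control.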
# aSyn yeast inh – alpha-synuclein toxicity inhibition in yeast; Yeast expressing alpha-synuclein, growth rescue, BacTiter-Glo, 24 h; Potency, µM (top dose mostly 46.1 µM), inactives show at the highest dose growth rescue (activation), hits mostly activators; actives 0.14% (n = 370,000); AID 652106; also: % of control where 0% means no effect; nearly all actives have a fitted effect of over 65% in size
#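 Readout is rescue of growth in alpha-synuclein-expressing yeast, so inhibitors of toxicity appear as activators. Growth after 24 hr at 30 deg C in galactose medium is quantified by luminescence.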
# TDP43 rescue – TDP-43 toxicity inhibition in yeast; actives 1.8% (n = 410,000); TDP-43 expressing yeast growth rescue, BacTiter-Glo, 24 h; AID 652104; Potency, µM (doses to about 46.1 µM), inactives show at the highest dose growth rescue (activation), most hits filed as activators; also: % of control where 0% means no effect; nearly all actives have a fitted effect of over 50% in size
#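 Galactose-induced TDP-43 yeast, OD600=0.02, compound pinned; 24 hr, 30 deg C; BacTiter-Glo luminescence for growth. Inhibitors of TDP-43 toxicity read as activators.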
# * = called active by the depositor; i = inactive; ? = inconclusive; · = no result given; [ ] = dose if it differs, or a comment. Shown are actives, neighbours in structure and some others; about 2.1% of the full set was active somewhere. Calls follow the shape of the dose curve; as a rule, active = well fitted curve in the direction sought with a large enough effect; inconclusive = small, poorly fitted or top-dose-only effect, or another doubt; inactive = no such curve, though single readings can be large; an effect the other way counts as inactive or inconclusive. Potency is read from the fitted curve at half-maximal effect.
SMILES,FUS suppressor,Abeta rescue,aSyn yeast inh,TDP43 rescue
CCOC(=O)[C@]12CCCCC/C=C\1N(CCc1ccc(Cl)cc1)C(=O)[C@H]2CC(=O)N1CCCC1,i,·,·,·
O=C(Nc1ccc2c(c1)CCC2)c1cccc(S(=O)(=O)N2CCN(c3ccccc3)CC2)c1,14µM*,i,13%,12%
CCC(c1nnnn1Cc1cccs1)N1CCN(c2nc3ccccc3s2)CC1 (stereo not given),?,i,?,16µM*
CN(C)C(=O)c1cccc(-c2cccc(-c3nc(C(=O)NCc4ccccc4)cc4c3[C@@H](CCO)N(S(=O)C(C)(C)C)C4)c2)c1 (stereo not given in full),35µM*,i,4%,18%
N#Cc1cnn2c(-c3ccccc3)ccnc12,i,i,10%,4%
C[C@@H]1CN([C@H](C)CO)C(=O)c2cc(NC(=O)Cc3cn(C)c4ccccc34)ccc2O[C@H]1CN(C)C(=O)Nc1ccc2c(c1)OCO2,32µM*,i,2%,0%
Cc1ccccc1NC(=O)c1sc(Cl)nc1C,i,i,0%,?
O=C(COc1cc(F)ccc1[N+](=O)[O-])NCCCc1ccccc1,i,i,13%,13µM*
Cc1ccc(-c2ccccc2)n1-c1ccc(C(=O)O)cc1,i,i,-26%,13µM*
COc1ccc([C@@H]2CC=C(C(=O)O)[C@H](c3cccc(Cl)c3)N2S(=O)(=O)c2ccc(Cl)cc2)cc1,i,i,0%,21%
COc1ccc(/C(N)=N/OC(=O)Cc2cccs2)cc1,i,i,-20%,?
COc1ccc([C@@H]2[C@@H]3C(=O)N(C(C)(C)C)C(=O)[C@@H]3[C@]3(Cc4ccc(Cl)cc4)C(=O)N(c4cccc(Br)c4)C(=O)N23)cc1,i,i,-1%,-5%
CCc1ccc(NC(=O)c2noc3c2CCC3)cc1,i,i,-8%,11µM*
Cc1cccc(C(=O)N2CCC(n3nnc4cc(F)ccc43)CC2)c1,i,i,6%,22µM*
COC(=O)[C@]12CCCCC=C1N(CCc1ccc(OC)c(OC)c1)C(=O)[C@H](CC(=O)NCCCCc1ccccc1)C2,8.9µM*,i,3%,8%
COc1ccc(-c2csc(NC(=O)Cc3ccccc3F)n2)c(OC)c1,i,i,-7%,13µM*
CCOc1ccc(/C=C/c2ccnc3ccccc23)cc1OCC,·,·,10%,·
O=C(CSCc1cccc(Br)c1)N=Nc1c(O)[nH]c2ccccc12,i,i,-6%,22µM*
Nc1cc(=O)nc(SCC(=O)N(C2CCCCC2)C2CCCCC2)n1-c1ccccc1,28µM*,i,-4%,-14%
COc1ccc(C(=O)Nc2cc(C(=O)O)cc(C(=O)O)c2)cc1Cl,i,i,-5%,-24%
CCOC(=O)C(C(=O)OCC)C(Nc1cccc(Br)c1)c1ccccc1 (stereo not given),i,i,1%,13µM*
O=C(NC1CCCCN(Cc2ccc(OC(F)(F)F)cc2)C1=O)c1cccc(C(F)(F)F)c1 (stereo not given),i,·,·,·
COc1ccc(S(=O)(=O)N2CCOCC2)cc1,·,·,0%,·
Cc1ccc(S(=O)(=O)NC(=S)NC2CCCCC2)cc1,i,i,10%,16µM*
O=C(C1CCN(c2ncnc3c2sc2cccc(F)c23)CC1)N1CCN(C(=O)C2CCCO2)CC1 (stereo not given),i,·,·,·
SMILES,FUS suppressor,Abeta rescue,aSyn yeast inh,TDP43 rescue
CCCCCCCCCCOC(=O)Cn1c(COc2ccccc2)[n+](C)c2ccccc21,i,i,-13%,-84%
CCC1=Nc2cc(C(=O)O)ccc2Sc2ccc(Cl)cc21,i,i,-15%,14µM*
S=C(Nc1ccc(Cl)cc1Cl)Nc1ccccc1Oc1ccccc1,i,i,-5%,7%
CCOC(=O)N1CCN(C(=O)C[C@@H]2C[C@@]3(C(=O)OCC)CCC=C3N(Cc3ccc(Cl)cc3Cl)C2=O)CC1,?,i,21%,22µM*
CN(CC(=O)Nc1ccc(Br)cc1)S(=O)(=O)c1cccc2nsnc12,i,i,·,22µM*
CC(NS(=O)(=O)OCC(Cl)(Cl)Cl)c1ccc(C(C)(C)C)cc1 (stereo not given),i,i,-54%,-95%
O=S(=O)(c1ccccc1)N1CCN(c2nc(-c3ccc(F)cc3)nc3cc(Cl)ccc23)CC1,·,·,-1%,·
COc1cccc(CNC(=O)c2cccc(NC(=O)c3nsc4ccccc34)c2)c1,i,i,·,35µM*
N#CCC[C@@H]1CC[C@]2(CCCN(Cc3ccc(Br)cc3)C2)O1,i,·,·,·
CCN1C(=O)S/C(=C/c2cn(C)c3ccccc23)C1=O,i,i,5%,7%
CCOC(=O)C1CCN(C(=O)c2ccc(C)c(NC(=O)c3nsc4ccccc34)c2)CC1,?,i,·,35µM*
COc1ccc(C2=CC(=O)C[C@H](c3ccc(OC)c(OC)c3)C2)cn1,i,i,6%,?
O=C(c1cccc(S(=O)(=O)N2CCCCCC2)c1)N1CCN(c2ccccc2F)CC1,i,i,8%,?
O=C1c2ccccc2NC(c2ccc(F)cc2)N1Cc1ccccc1 (stereo not given),i,i,2%,20µM*
CCCN(C(=O)Cn1cnc2sc(C)c(S(=O)(=O)N3CCN(c4ncccn4)CC3)c2c1=O)c1cccc(C)c1,i,i,·,2%
O=C(Nc1cccc(-c2nc3ncccc3o2)c1)c1ccccc1,i,i,0%,16µM*
CCC[C@H]1[C@@H](OC(=O)NCc2ccc(C)o2)CC[C@@]23CCCN2C(=O)CCC[C@@H]13,i,·,·,·
Cc1ccc(-c2csc(NC(=O)CSC3=NCCS3)n2)cc1,i,i,·,7.1µM*
Cc1cc(C)c(C(=O)NC2CC(C)(C)Cc3c2cnn3-c2ccccc2)o1 (stereo not given),i,i,-9%,16µM*
Cc1ccc(C(=O)NNC(=S)NC(=O)c2ccc(Cl)cc2Cl)cc1,i,i,1.1µM*,?
C=CCN(CC#Cc1ccc(OC)cc1)CC=C,i,·,·,·
Cc1ccc(Cn2ncc(Cl)c(Cl)c2=O)cc1,·,i,1%,?
Cc1ccc(CNC2CCC23CCC(c2ccccc2)CC3)o1 (stereo not given),i,·,·,·
CC(C)C1C(=O)N(Cc2cn(CCC3OCCCO3)nn2)CCS(=O)(=O)N1Cc1ccc(-c2ccc(Cl)cc2)cc1 (stereo not given),i,i,-1%,16%
c1ccc(OCCCc2nc(-c3cccnc3)no2)cc1,i,i,3%,11%
SMILES,FUS suppressor,Abeta rescue,aSyn yeast inh,TDP43 rescue
O=C(NCc1cccc(Cl)c1)c1ccc(-c2ccc(F)c(F)c2)c2ccoc12,i,i,8%,0%
Cc1cccc(NC(=S)NCCc2ccccc2)c1C,i,i,-2%,18µM*
COc1ccc(NC(=O)c2ccc3ncsc3c2)cc1,i,?,-27%,7.1µM*
NS(=O)(=O)c1cccc(NC(=O)COC(=O)c2cc(Cl)ccc2[N+](=O)[O-])c1,i,i,-3%,-13%
CCCCCCn1c(=O)n2n(c1=O)[C@@H]1CN(S(=O)(=O)c3ccc(C)cc3)C[C@]1(O)[C@@H](OC(=O)NCc1ccc(OC)c(OC)c1)C2,22µM*,i,11%,0%
Cc1ccc(-n2c(N)c(C(=O)N3CCCCC3)sc2=S)cc1,i,i,-2%,11µM*
COc1ccc(-n2ccn(CC(=O)NCCc3ccccc3)c(=O)c2=O)cc1OC,i,i,·,3%
